Reference: PubChem BioAssay (Tox21)
Several values for one entry are separate records, joined by “and”; a condition that tells them apart may be missing. Equal values may be shown once. Results filed as inconclusive are left out. Entries that show only a call come without a potency. A number with no mark means an inactive call. Activity calls are given as the source filed them. Calls come from the whole dose curve; as a rule, active = well fitted cell-killing curve with a large enough effect in the repeat runs (not every such curve was filed as active); inconclusive = weak or mixed curves, or effect the other way; inactive = no such curve, though single readings can be large or run the other way.

Test: qHTS assay to identify small molecule antagonists of the estrogen related receptor signaling pathway with the pleiotropic PPARgamma coactivator (PGC) from Tox21 10K library - cell viability counter screen (AID 1224840); note: nearly all actives have a fitted effect of over 40% in size
Details: PGC/ERR reporter cells viability, CellTiter-Fluor, 17.5 h; series mostly up to 92.4 µM; viability change, negative = cytotoxic: at the top concentration
Excerpt: National Center for Advancing Translational Sciences [NCATS]
NIH Chemical Genomics Center [NCGC]
U.S. Environmental Protection Agency [EPA]
National Institutes of Environmental Health Sciences [NIEHS]
National Toxicology Program [NTP]
U.S. Food and Drug Administration [FDA]
Estrogen related receptors (ERRs), the first orphan nuclear receptors discovered, play an important role in the control of cellular energy metabolism. ERRs are required for high-energy production in response to the environmental challenges. The pleiotropic PPARgamma coactivator (PGC) is a major partner of ERR and a key regulator in energy homeostasis. Together they have been implicated in the etiology of metabolic disorders such as Type 2 diabetes and metabolic syndrome. ERR-alpha was also identified as an adverse marker for breast cancer progression; ERR-alpha-positive tumors have a poor prognosis. To screen and to identify environmental compounds that perturb the ERR and PGC/ERR signaling pathways could provide valuable information for potential therapeutic or preventive measures in the treatment of metabolic disease. To differentiate true PGC/ERR antagonists or agonist from cytotoxic substances, the assay is multiplexed with cell viability assay.
Tox21 Assay Protocol Summary:
The PGC/ERR cells were dispensed at 2,000 cells/5 ul/well in 1536-well white plates using a Multidrop dispenser. After the assay plates were incubated at a 37 C/5% CO2 incubator for 6 hours, 23 nL of compounds dissolved in DMSO, positive and negative controls or DMSO only was transferred to the assay plate by a pin tool. The plates were incubated at 37 C for 17.5 hours. 1 ul/well of CellTiter-Fluor reagent was added into the assay plates using a Flying Reagent Dispenser. After 30-minute incubation at 37 C/5% CO2, the fluorescence intensity in the plates was measured using a ViewLux plate reader.
Potency is the fitted concentration of half-maximal effect.

Q: Which Potency does the source give for C[N+](C)(C)C here?
A: inactive

Q: Which Potency does the source give for N#CC(c1ccccc1)c1ccccc1 here?
A: inactive

Q: With CCOP(=S)(OCC)SCn1c(=O)oc2cc(Cl)ccc21 as the compound, how does the Potency read?
A: inactive

Q: For CCCCCCCCCCCCCl, which Potency is on record?
A: inactive

Q: Which “viability change, negative = cytotoxic” value does the source give for CC(C)(c1ccc(OCC2CO2)cc1)c1ccc(OCC2CO2)cc1 (stereo not given) here?
A: -12%

Q: Which Potency does the source give for CC(C)(O)C(=O)Nc1ccc([N+](=O)[O-])c(C(F)(F)F)c1 here?
A: inactive

Q: Which Potency does the source give for CCN(CC)C(=O)C(C)Oc1cccc2ccccc12 (stereo not given) here?
A: inactive

Q: Which Potency does the source give for ClCC(Cl)CCl here?
A: inactive

Q: With O=C1C(Cl)=C(Cl)C(=O)c2ccccc21 as the compound, how does the “viability change, negative = cytotoxic” value read?
A: -12.5%

Q: For C=C(C)C#N, which Potency is on record?
A: inactive

Q: With Clc1ccccc1-c1nnc(-c2ccccc2Cl)nn1 as the compound, how does the Potency read?
A: inactive

Q: For COP(=S)(OC)SCn1nnc2ccccc2c1=O, which “viability change, negative = cytotoxic” value is on record?
A: -1.48%

Q: Which Potency does the source give for CCOS(=O)(=O)OCC here?
A: inactive

Q: For CC(C)CON=O, which Potency is on record?
A: inactive

Q: With CC(C)(c1ccccc1)c1ccc(O)cc1 as the compound, how does the “viability change, negative = cytotoxic” value read?
A: -17.1%

Q: For CC1=C(C(=O)Nc2ccccc2)SCCO1, which Potency is on record?
A: inactive

Q: Which Potency does the source give for CC(C)(C#N)N=NC(C)(C)C#N here?
A: inactive

Q: Which Potency does the source give for [CH3][Sn]([Cl])([Cl])[Cl] here?
A: inactive

Q: Which Potency does the source give for CCC[CH2][Sn]([Cl])([Cl])[CH2]CCC here?
A: 492 nM (active) and 486 nM (active)

Q: For ClCc1ccccn1, which Potency is on record?
A: inactive

Q: Which Potency does the source give for Cl here?
A: inactive

Q: Which Potency does the source give for c1ccc(C2CO2)cc1 (stereo not given) here?
A: inactive

Q: With Clc1cccc(Cl)c1 as the compound, how does the Potency read?
A: inactive

Q: For Clc1cccc(C(Cl)(Cl)Cl)n1, which Potency is on record?
A: inactive

Q: With COc1ccc(C=O)cc1OC as the compound, how does the Potency read?
A: inactive

Q: With Cc1cc(Cl)ccc1N=CN(C)C as the compound, how does the Potency read?
A: inactive

Q: Which Potency does the source give for CCNCC here?
A: inactive

Q: Which “viability change, negative = cytotoxic” value does the source give for C[C@]12CCC(=O)C=C1CC[C@@H]1[C@@H]2CC[C@@]2(C)[C@H]1CC[C@]2(C)O here?
A: -1.89% [at 42.5 µM]

Q: Which Potency does the source give for Brc1ccc(Br)cc1 here?
A: inactive

Q: With CC(O)CN(CC(C)O)CC(C)O (stereo not given) as the compound, how does the Potency read?
A: inactive

Q: Which Potency does the source give for CC(C)(c1ccccc1)c1ccc(O)c(C(C)(C)c2ccccc2)c1 here?
A: 54 µM (active) and 54.5 µM (active)

Q: Which Potency does the source give for N#Cc1c(Cl)c(Cl)c(Cl)c(C#N)c1Cl here?
A: 4.24 µM (active) and 6.11 µM (active)

Q: Which Potency does the source give for COP(=S)(OC)Oc1ccc(S(=O)(=O)N(C)C)cc1 here?
A: inactive

Q: Which Potency does the source give for NC(=O)CN1CCCC1=O here?
A: inactive

Q: For CC(C)Nc1nc(Cl)nc(NC(C)C)n1, which Potency is on record?
A: inactive

Q: For Cc1ccc(N=CN(C)C=Nc2ccc(C)cc2C)c(C)c1, which Potency is on record?
A: inactive

Q: With O=C1Nc2ccc(Cl)cc2C(c2ccccc2)=NC1O (stereo not given) as the compound, how does the Potency read?
A: inactive

Q: Which Potency does the source give for NN=C(N)N here?
A: inactive

Q: With CC1CC(=O)O1 (stereo not given) as the compound, how does the Potency read?
A: inactive

Q: Which Potency does the source give for O=NN1CCOCC1 here?
A: inactive
